# Assay outcomes: PubChem BioAssay, National Center for Advancing Translational Sciences (NCATS)
# JMJD2A Tudor inh – JMJD2A Tudor domain (human) inhibition; 4.4% of 390,000 active; AID 504339; AlphaScreen JMJD2A-Tudor / H3K4me3 peptide binding; Potency, µM (doses to about 114 µM), usual class: inhibitors; O75164; further: nearly all actives have a fitted effect of over 50% in size
# BAZ2B inh – blocks human BAZ2B. AlphaScreen BAZ2B-H3K14Ac peptide displacement. Potency, µM (titrated, usually from 114 µM), actives largely listed as inhibitors. 4.4% of 360,000 active. AID 504333; further: nearly all actives have a fitted effect of over 60% in size
#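 Complex of BAZ2B and biotin-H3K14Ac (50 nM apiece) forms over 30 min at RT, then faces library compounds up to 110 uM for another 30 min; AlphaScreen beads added, 20 min dark incubation, luminescence read.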
# Sfp PPTase inh – blocks B. subtilis Sfp PPTase activity | Biochemical Sfp PPTase activity, qHTS | Potency, µM, actives largely listed as inhibitors | 3.5% of 310,000 active;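 further: the enzyme is Sfp with the accession as filed and its product quenches rhodamine fluorescence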
#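 Compounds were incubated with enzyme (final 15 nM) for 15 min at room temperature before substrate addition started the reaction. Fluorescence at 525 nm excitation, 598 nm emission was recorded immediately and after 30 minutes.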
# G9a inh – inhibitors of human histone lysine methyltransferase G9a | 8.8% of 350,000 active | Potency, µM (titrated, usually from 102 µM), hits mostly inhibitors | G9a H3K9 monomethylation, AlphaScreen, 2 h | Q96KQ7; further: nearly all actives have a fitted effect of over 75% in size
#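 Enzyme 20 nM + cpd, 15 min RT; add b-H3K9 pep 500 nM / SAM 20 uM; 2 h RT; anti-H3K9me1 Ab 0.5 ug/mL + SA donor / anti-rabbit acceptor beads 20 ug/mL each, 10 min; AlphaScreen read.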
# HP1b binding inh – HP1-beta chromodomain-methylated histone interaction inhibition | P83916 | 0.56% of 390,000 active | Potency, µM (highest dose often 114 µM), most hits filed as inhibitors | AlphaScreen HP1-beta / biotin-H3K9me3 peptide binding | AID 540317; further: nearly all actives have a fitted effect of over 70% in size
#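 AlphaScreen: HP1-beta (50 nM) preformed 30 min with biotin-H3(1-18)K9me3 peptide (50 nM) in PBS pH 7.4, 0.01% Tween-20. Compound added for 30 min at RT, then streptavidin donor/nickel chelate acceptor beads (10 ug/mL) for 30 min.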
# Hits are given with their value; – = inactive; ? = inconclusive; · = not tested or not shown; ! = repeats disagree; [ ] = another dose, or the depositor's remark. An excerpt weighted towards active compounds, which were near 12% of everything screened. The call rests on the fitted dose curve; in most records, active means well fitted curve in the direction sought with a large enough effect; inconclusive means small, poorly fitted or top-dose-only effect, or another doubt; inactive means no such curve, though single readings can be large; an effect the other way counts as inactive or inconclusive.
SMILES,JMJD2A Tudor inh,BAZ2B inh,Sfp PPTase inh,G9a inh,HP1b binding inh
CCCCn1c(O)c(C(C)=NCCc2ccccc2)c(=O)[nH]c1=O,–,–,–,–[12.7 µM],–
Cc1ccc(C(O)P(=O)(OCCC(C)C)c2ccc(N(C)C)cc2)cc1 (stereo not drawn),–,?,–,–[2.33 µM],–
CC(C)N1CCN(c2ccc(O)cc2)CC1,?,–,–,8.91µM,?
CC(C)=CCSc1nnc([C@@H](N)Cc2c[nH]c3ccccc23)o1,?,–,–,3.5µM,?
S=c1[nH]nc(-c2ccco2)n1/N=C/c1cccs1,39.8µM,–,–,1.26µM,–
Nc1ncnc2c1ncn2[C@@H]1O[C@H](COP(=O)(O)OP(=O)(O)OP(=O)(O)O)[C@H]2OC3(O[C@H]21)C([N+](=O)[O-])=CC(=[N+]([O-])[O-])C=C3[N+](=O)[O-] (stereo partly drawn),·,·,8.9µM,–,·
C=CCn1c(O)c(Cc2ccc(OCC)cc2)c(=O)[nH]c1=O,32µM,–,–,–,–
Nc1c(C(=O)NCc2ccco2)c2nc3ccccc3nc2n1Cc1ccccc1,–,–,45µM,?,–
COc1ccccc1N1CCN(Cc2ccccc2F)CC1,6.3µM,45µM,–,–[2.33 µM],?
COc1ccc(N2C(=O)/C(=C/c3cccs3)C(=O)NC2=S)cc1,35µM,–,8.9µM,7.1µM,–
CNC(C(=O)c1ccccc1)C(OC)c1ccccc1 (stereo not drawn),–,–,–,?,–
c1ccc(C2(N3CCCCC3)CCCCC2)cc1,–,·,·,·,–
CC1CCCC(NC(=O)COC(=O)c2cn(C)c3ccccc23)C1C (stereo not drawn),–,–,·,–[12.7 µM],–
Cn1c(SCC(=O)N2CCOCC2)nnc1-c1cccc(NC(=O)c2ccccc2)c1,89µM,·,–,10µM,–
S=c1[nH]c2ccccc2[nH]1,?,–,–,12.6µM,–
O=C(NCc1ccccc1)c1cccc(Nc2nc3ccccc3n3nnnc23)c1,–,–,·,–,?
O=C1NC(=S)N(c2ccccc2)C(=O)/C1=C/c1ccco1,3.2µM,20µM,22µM,–[0.501 µM],2.8µM
CC1(C)C(O)CC(O)[C@]2(C)C1CC(=O)[C@]1(C)C2CC[C@@]2(C)C(c3ccoc3)OC(=O)C3OC321 (stereo partly drawn),·,·,–,–[2.33 µM],·
O=C(N/N=C/c1c(O)n(CCc2ccccc2)c(=O)[nH]c1=O)c1ccccc1O,?,–,–,71µM,–
Clc1ccccc1CN1CCN(c2cccc3[nH]ccc23)CC1,?,40µM,–,28µM,?
O=C(O)COc1ccccc1,–,?,–,–[0.501 µM],–
S=C=Nc1cccc(C2(N3CCCCC3)CCCCC2)c1,–,–,–,14.1µM,–
CCCCCCCCCCCCCCCCOC[C@@H](COP(=O)([O-])OCC[N+](C)(C)C)OC(C)=O,·,·,–,–,·
c1ccc(N2CCCC3(CCNCC3)C2)nc1,·,·,–,–[12.7 µM],·
CCCC[N+]12CCC(CC1)C(=C(c1ccccc1)c1ccccc1)C2,?,50.1µM,–,10µM,?
SMILES,JMJD2A Tudor inh,BAZ2B inh,Sfp PPTase inh,G9a inh,HP1b binding inh
CC(C)c1cccc(O)c(=O)c1,–,56µM,56µM!,11µM!,–
O=C(COc1ccc(Cl)cc1)NC1CN2CCC1CC2 (stereo not drawn),–,–,–,–[12.7 µM],–
Cc1ccc(-n2c(O)c(/C=N/N3CCOCC3)c(=O)[nH]c2=S)cc1,?,?,?,?,–
CCCCC/C=C\C/C=C\CCCCCCCC(=O)NCCCC(=O)O,·,·,–,·,·
COc1ccc2c(c1)C13CCCCC1C(C2)N(C)CC3 (stereo not drawn),·,·,·,–[12.7 µM],·
O=C(N/N=C/c1c(O)n(Cc2ccco2)c(=O)[nH]c1=O)c1ccccc1,79µM,79µM,?,·,–
c1ccc(C[n+]2ccccc2)cc1,–,–,·,–[2.33 µM],–
COC(=O)C(O)(c1c(C)[nH]n(-c2ccccc2)c1=O)C(F)(F)F (stereo not drawn),–,?,–,32µM,–
Nc1ncnc2c1ncn2[C@@H]1O[C@H](COP(=O)(O)OP(=O)(O)OP(=O)(O)O)[C@@H](O)[C@H]1O,?,–,–,–,–
CC1C(=O)OC2O[C@]3(C)CC[C@H]4C(C)CCC1[C@]24OO3 (stereo partly drawn),·,·,–,–[2.33 µM],·
Cc1ccc2occ(CN3CC4CC(C3)c3cccc(=O)n3C4)c(=O)c2c1 (stereo not drawn),–,–,–,–,–
Cc1cc(NC(=O)c2cc(-c3cccc(Cl)c3)on2)nn1Cc1ccc(Cl)cc1,–,?,·,?,–
C[N+]1([O-])[C@@H]2CC(OC(=O)[C@@H](CO)c3ccccc3)C[C@@H]1[C@H]1O[C@H]12 (stereo partly drawn),·,·,–,–,·
Cc1ccc(-c2nc(N3CCOCC3)s[n+]2-c2ccccc2)cc1,8.9µM,?,?,0.89µM,?
Cc1ccc(-n2nc3ccc(NC(=O)COc4ccccc4C)cc3n2)cc1,–,–,·,–,–
Oc1ccc2c(c1)[C@@]13CCCCC1[C@@H](C2)N(CC1CCC1)CC3 (stereo partly drawn),·,·,–,·,·
CCCCn1c(O)c(C(C)=NCc2ccc3c(c2)OCO3)c(=O)[nH]c1=O,89µM,–,–,·,–
NC(CCP(=O)(O)O)C(=O)O (stereo not drawn),·,·,50µM,–,·
COc1ccc(Cn2c(N)c(C(=O)NCc3ccco3)c3nc4ccccc4nc32)cc1,–,–,45µM,–,–
CC1=CC2/C=C(\C)CCC(O)C(O)/C=C/C(=O)C23C(=O)NC(CC(C)C)C3C1C (stereo not drawn),–,–,16µM,?,–
OCC1OC(n2cnc3c(Cl)ncnc32)C(O)C1O (stereo not drawn),·,·,–,·,·
CC(=O)c1c(O)n(-c2cccc(Cl)c2)c(=O)[nH]c1=O (tested in a mixture with another compound),–,–,–,50µM,–
